# Experimental data from PubChem BioAssay AID372 (MTDP, 2006).
# The whole screen tested about 100,000 compounds, of which about 770 (0.77%) were called active. The full list was thinned out, with actives kept by preference. Values without a mark were called inactive. Rule as the data show it: active = inhibition above about 50%; inactive = the rest.
# Target: Gag-Pol polyprotein (Human immunodeficiency virus type 1 group M subtype B (isolate HXB2)) (UniProt P04585)
# Experiment: RNase H inhibition, HIV 1 Gag Pol polyprotein, FRET biochemical assay, screening (AID 372)
# Conditions: HIV-1 RT RNase H, FRET RNA/DNA substrate fluorescence; at 10 µM; stronger effect = higher value
row,SMILES,inhibition
1,O=C(Nc1ccc(Cl)c([N+](=O)[O-])c1)c1ccc(-c2ccc(Cl)c(Cl)c2)o1,7%
2,COc1cccc(C2/C(=C(\O)c3ccc(Cl)cc3)C(=O)C(=O)N2CCCCCC(=O)O)c1 (stereo unspecified),16%
3,N=C1/C(=C/c2ccc(-c3ccccc3)o2)C(=O)N=C2SC(c3ccccc3)=NN12,2%
4,CCc1ccc(OCCCN2CCOCC2)cc1,3%
5,CC(=O)C1C(=O)c2cc([N+](=O)[O-])ccc2C1=Nc1ccc(Br)cc1 (stereo unspecified),6%
6,CCOC(=O)C1=C(O)/C(=C/c2ccc(Br)cc2)SC1=Nc1ccccc1,5%
7,O=C(Nc1ccccc1I)c1ncn[nH]1,54% (active)
8,O=C(O)c1cccc([N+](=O)[O-])c1C(=O)Nc1cccc(Cl)c1,7%
9,O=C(NC(=S)Nc1ccc2oc(-c3ccc(F)cc3)nc2c1)c1ccc(Cl)cc1,0%
10,CC(=O)N(C)c1ccc(NC(=O)/C=C/c2ccccc2)cc1,9%
11,COc1cc2ccccc2cc1C(=O)Nc1ccc(C)c(NC(=O)c2cc3ccccc3cc2OC)c1,28%
12,O=C(NC(=S)Nc1cccc(-c2nc3cc(Cl)ccc3o2)c1)c1ccc(F)cc1,57% (active)
13,CCc1ccc(-c2nc3cc(NC(=O)Cc4ccc(Cl)cc4)ccc3o2)cc1,25%
14,O=C(COc1ccccc1[N+](=O)[O-])N/N=C/c1cc(I)ccc1O,5%
15,COc1ccc(C(=O)NC(=S)Nc2ccc(Br)cn2)cc1OC,21%
16,N=C1S/C(=C\c2ccc3c(c2)OCO3)C(=O)N1c1ccc(F)cc1,43%
17,Cc1ccccc1NC(=O)c1c(NC(=O)c2ccco2)sc2c1CCC(C)C2 (stereo unspecified),51% (active)
18,Cc1ccc([N+](=O)[O-])cc1-c1ccc(/C=C(\C#N)C(=O)NCc2ccco2)o1,1%
19,O=C(O)C1CN(S(=O)(=O)c2ccccc2)CCN1S(=O)(=O)c1ccccc1 (stereo unspecified),8%
20,CC1=NN(c2nc(-c3ccc(Br)cc3)cs2)C(=O)/C1=C\c1ccc2c(c1)OCO2,40%
21,O=C1N=c2ccc(Br)cc2=C1c1sc(=S)n(-c2ccc(Cl)cc2)c1O,51% (active)
22,CCOC(=O)C1=C(C)N=c2s/c(=C\c3ccc(OCc4cccc5ccccc45)c(OC)c3)c(=O)n2C1c1ccc(OC)cc1 (stereo unspecified),14%
23,CCOC(=O)c1ccc2c(c1)C1C=CCC1C(c1ccc(Br)cc1)N2 (stereo unspecified),31%

row,SMILES,inhibition
1,CC1(C)CC(=O)C=C(Nc2cc([N+](=O)[O-])ccc2N)C1,7%
2,COc1ccc(Cl)cc1NC(=O)C(=O)NCc1ccncc1,59% (active)
3,CCN(CC)CCCCCOc1cc(C)cc(C)c1,17%
4,CN(c1ccc(C(=O)Nc2ccccc2F)cc1)S(=O)(=O)c1ccccc1,9%
5,Cc1ccc2nc(-c3cccc(NC(=O)c4ccc(C)c([N+](=O)[O-])c4)c3)oc2c1,6%
6,COc1cc(C(=S)N2CCOCC2)cc(I)c1O,45%
7,CCCC1CCc2c(sc(N)c2C#N)C1 (stereo unspecified),39%
8,O=C(/C=C/c1ccc2c(c1)OCO2)NCc1ccc(Cl)cc1Cl,11%
9,CCOC(=O)C1=C(C)N=c2s/c(=C\c3ccc(Br)cc3)c(=O)n2C1c1ccc(OC)c(OC)c1 (stereo unspecified),0%
10,O=C(NNC(=O)c1cccc(O)c1)c1ccc(Br)cc1,10%
11,Cn1c(O)c(C(=NCc2ccccc2)c2ccccc2)c(=O)n(C)c1=O,8%
12,CCc1ccc(C2Nc3ccccc3NC3=C2C(=O)CC(c2ccc(OC)cc2)C3)s1 (stereo unspecified),7%
13,O=C(/C=C/c1ccc(-c2ccccc2Cl)o1)c1ccc(F)cc1,47%
14,COc1ccc(C(=O)NC(=S)Nc2ccc(-c3nc4ccc(C)cc4o3)cc2)cc1Br,60% (active)
15,C=CCN1C(=O)/C(=C2\SC(=S)N(Cc3ccccc3)C2=O)c2ccccc21,33%
16,O=[N+]([O-])c1ccc(NCCCNS(=O)(=O)c2ccc(Cl)cc2)cc1,8%
17,Cc1cc(C)c(S(=O)(=O)Nc2cc(Br)c(O)c3ccccc23)c(C)c1,18%
18,O=C(Sc1nnnn1-c1ccccc1)c1ccccc1Br,0%
19,Ic1cccc(-c2nc(-c3cccnc3)no2)c1,55% (active)
20,Cc1cc2ncn(S(=O)(=O)c3ccc(Cl)c([N+](=O)[O-])c3)c2cc1C,23%
21,CC12CN3CC(C)(CN(C1)C3c1c[nH]c3ccccc13)C2=O (stereo unspecified),6%
22,COc1ccc(-c2n[nH]c(=S)n2/N=C/c2ccccc2Br)cc1,12%
23,O=C(c1cc(-c2ccccc2)nc2ccccc12)N1CCc2ccccc2C1,9%
